# Source: ChEMBL document CHEMBL2218924, “A broad activity screen in support of a chemogenomic map for kinase signalling research and drug discovery” (Biochem J, 2013)
# Key:
# [1] = target: Vascular endothelial growth factor receptor 3 (Homo sapiens) (UniProt P35916); details: at 10 µM
# [2] = target: Macrophage colony-stimulating factor 1 receptor (Homo sapiens) (UniProt P07333); details: at 1 µM
# [3] = target: Macrophage colony-stimulating factor 1 receptor (Homo sapiens) (UniProt P07333); details: at 10 µM
# [4] = target: Tyrosine-protein kinase Fyn (Homo sapiens) (UniProt P06241); details: at 1 µM
# [5] = target: Tyrosine-protein kinase Fyn (Homo sapiens) (UniProt P06241); details: at 10 µM
# [6] = target: T1, Mitogen-activated protein kinase kinase kinase kinase 2 (Homo sapiens) (UniProt Q12851); details: at 1 µM
# T1 sequence (whole entry): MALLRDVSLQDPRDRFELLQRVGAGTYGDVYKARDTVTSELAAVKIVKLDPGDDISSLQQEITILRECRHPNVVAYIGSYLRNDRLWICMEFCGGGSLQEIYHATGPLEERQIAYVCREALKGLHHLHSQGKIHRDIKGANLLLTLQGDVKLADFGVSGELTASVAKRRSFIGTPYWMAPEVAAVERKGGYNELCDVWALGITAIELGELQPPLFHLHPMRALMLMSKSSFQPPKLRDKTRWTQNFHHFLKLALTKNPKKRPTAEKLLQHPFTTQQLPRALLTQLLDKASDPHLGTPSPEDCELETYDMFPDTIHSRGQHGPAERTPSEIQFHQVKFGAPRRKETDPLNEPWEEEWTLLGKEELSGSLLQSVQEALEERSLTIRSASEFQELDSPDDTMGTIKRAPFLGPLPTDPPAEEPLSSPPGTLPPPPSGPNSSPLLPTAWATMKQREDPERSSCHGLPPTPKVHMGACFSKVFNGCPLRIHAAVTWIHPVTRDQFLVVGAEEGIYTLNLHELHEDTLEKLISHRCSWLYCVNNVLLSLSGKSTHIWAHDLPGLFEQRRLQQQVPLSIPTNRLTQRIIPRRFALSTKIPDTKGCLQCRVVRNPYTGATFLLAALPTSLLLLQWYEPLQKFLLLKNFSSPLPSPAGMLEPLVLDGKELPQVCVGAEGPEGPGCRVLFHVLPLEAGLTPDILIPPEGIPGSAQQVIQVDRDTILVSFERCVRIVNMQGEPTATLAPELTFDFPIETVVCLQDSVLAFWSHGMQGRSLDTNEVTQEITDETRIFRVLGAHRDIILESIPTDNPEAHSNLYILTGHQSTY
# [7] = target: T1, Mitogen-activated protein kinase kinase kinase kinase 2 (Homo sapiens); details: at 10 µM
# [8] = target: G protein-coupled receptor kinase 5 (Homo sapiens) (UniProt P34947); details: at 1 µM
# [9] = target: G protein-coupled receptor kinase 5 (Homo sapiens) (UniProt P34947); details: at 10 µM
# [10] = target: G protein-coupled receptor kinase 6 (Homo sapiens) (UniProt P43250); details: at 1 µM
# [11] = target: G protein-coupled receptor kinase 6 (Homo sapiens) (UniProt P43250); details: at 10 µM
# [12] = target: T2, Rhodopsin kinase GRK7 (Homo sapiens) (UniProt Q8WTQ7); details: at 1 µM
# T2 sequence (whole entry): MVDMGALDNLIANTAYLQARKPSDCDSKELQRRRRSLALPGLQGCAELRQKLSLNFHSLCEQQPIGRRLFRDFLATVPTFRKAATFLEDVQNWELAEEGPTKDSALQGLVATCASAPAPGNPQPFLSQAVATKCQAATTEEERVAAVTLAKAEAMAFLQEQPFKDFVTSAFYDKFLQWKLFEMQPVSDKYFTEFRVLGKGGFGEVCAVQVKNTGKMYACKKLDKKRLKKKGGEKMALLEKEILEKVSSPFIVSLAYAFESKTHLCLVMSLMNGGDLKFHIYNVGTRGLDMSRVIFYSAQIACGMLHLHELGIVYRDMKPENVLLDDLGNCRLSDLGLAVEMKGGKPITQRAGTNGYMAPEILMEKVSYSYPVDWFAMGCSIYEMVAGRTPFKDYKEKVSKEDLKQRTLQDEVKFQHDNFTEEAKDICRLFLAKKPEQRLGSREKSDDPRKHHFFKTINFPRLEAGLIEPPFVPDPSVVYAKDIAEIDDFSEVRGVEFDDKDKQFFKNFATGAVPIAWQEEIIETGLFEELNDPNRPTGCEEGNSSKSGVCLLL
# [13] = target: T2, Rhodopsin kinase GRK7 (Homo sapiens); details: at 10 µM
# [14] = target: Glycogen synthase kinase-3 alpha (Homo sapiens) (UniProt P49840); details: at 1 µM
# [15] = target: Glycogen synthase kinase-3 alpha (Homo sapiens) (UniProt P49840); details: at 10 µM
# [16] = target: Glycogen synthase kinase-3 beta (Homo sapiens) (UniProt P49841); details: at 1 µM
# [17] = target: Glycogen synthase kinase-3 beta (Homo sapiens) (UniProt P49841); details: at 10 µM
# [18] = target: Homeodomain-interacting protein kinase 1 (Homo sapiens) (UniProt Q86Z02); details: at 1 µM
# [19] = target: Homeodomain-interacting protein kinase 1 (Homo sapiens) (UniProt Q86Z02); details: at 10 µM
# [20] = target: Homeodomain-interacting protein kinase 2 (Homo sapiens) (UniProt Q9H2X6); details: at 1 µM
# Chain of Homeodomain-interacting protein kinase 2 (Homo sapiens) (Q9H2X6 whole entry, looked up): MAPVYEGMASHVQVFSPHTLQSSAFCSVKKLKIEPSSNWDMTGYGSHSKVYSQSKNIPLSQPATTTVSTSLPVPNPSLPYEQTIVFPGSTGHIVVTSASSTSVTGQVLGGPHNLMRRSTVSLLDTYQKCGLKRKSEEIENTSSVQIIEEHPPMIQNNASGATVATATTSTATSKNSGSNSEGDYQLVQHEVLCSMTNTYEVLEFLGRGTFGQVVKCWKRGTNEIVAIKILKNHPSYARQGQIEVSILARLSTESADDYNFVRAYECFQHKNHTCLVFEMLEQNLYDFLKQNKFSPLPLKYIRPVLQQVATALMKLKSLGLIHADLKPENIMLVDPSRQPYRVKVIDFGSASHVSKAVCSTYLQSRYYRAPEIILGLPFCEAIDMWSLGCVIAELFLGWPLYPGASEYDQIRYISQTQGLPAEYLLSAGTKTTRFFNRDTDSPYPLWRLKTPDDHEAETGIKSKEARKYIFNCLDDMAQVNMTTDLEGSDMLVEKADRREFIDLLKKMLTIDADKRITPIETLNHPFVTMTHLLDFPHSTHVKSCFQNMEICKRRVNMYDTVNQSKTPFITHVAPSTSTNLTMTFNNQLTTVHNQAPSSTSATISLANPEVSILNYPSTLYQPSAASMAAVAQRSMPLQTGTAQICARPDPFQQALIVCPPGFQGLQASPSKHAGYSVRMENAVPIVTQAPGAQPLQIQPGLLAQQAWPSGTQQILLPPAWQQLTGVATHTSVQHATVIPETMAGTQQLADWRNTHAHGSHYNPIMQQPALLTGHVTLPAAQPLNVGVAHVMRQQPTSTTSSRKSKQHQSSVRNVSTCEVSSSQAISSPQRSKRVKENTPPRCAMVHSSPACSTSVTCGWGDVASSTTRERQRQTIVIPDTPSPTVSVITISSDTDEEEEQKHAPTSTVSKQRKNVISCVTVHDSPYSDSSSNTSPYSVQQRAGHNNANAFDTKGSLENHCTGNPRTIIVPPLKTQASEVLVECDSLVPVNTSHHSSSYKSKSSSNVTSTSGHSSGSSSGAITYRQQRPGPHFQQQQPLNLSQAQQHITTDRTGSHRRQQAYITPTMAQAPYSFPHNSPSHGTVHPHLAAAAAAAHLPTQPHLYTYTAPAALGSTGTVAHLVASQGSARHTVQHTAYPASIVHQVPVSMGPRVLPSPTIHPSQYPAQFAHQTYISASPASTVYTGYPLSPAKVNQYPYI
# Chain of Vascular endothelial growth factor receptor 3 (Homo sapiens) (P35916 whole entry): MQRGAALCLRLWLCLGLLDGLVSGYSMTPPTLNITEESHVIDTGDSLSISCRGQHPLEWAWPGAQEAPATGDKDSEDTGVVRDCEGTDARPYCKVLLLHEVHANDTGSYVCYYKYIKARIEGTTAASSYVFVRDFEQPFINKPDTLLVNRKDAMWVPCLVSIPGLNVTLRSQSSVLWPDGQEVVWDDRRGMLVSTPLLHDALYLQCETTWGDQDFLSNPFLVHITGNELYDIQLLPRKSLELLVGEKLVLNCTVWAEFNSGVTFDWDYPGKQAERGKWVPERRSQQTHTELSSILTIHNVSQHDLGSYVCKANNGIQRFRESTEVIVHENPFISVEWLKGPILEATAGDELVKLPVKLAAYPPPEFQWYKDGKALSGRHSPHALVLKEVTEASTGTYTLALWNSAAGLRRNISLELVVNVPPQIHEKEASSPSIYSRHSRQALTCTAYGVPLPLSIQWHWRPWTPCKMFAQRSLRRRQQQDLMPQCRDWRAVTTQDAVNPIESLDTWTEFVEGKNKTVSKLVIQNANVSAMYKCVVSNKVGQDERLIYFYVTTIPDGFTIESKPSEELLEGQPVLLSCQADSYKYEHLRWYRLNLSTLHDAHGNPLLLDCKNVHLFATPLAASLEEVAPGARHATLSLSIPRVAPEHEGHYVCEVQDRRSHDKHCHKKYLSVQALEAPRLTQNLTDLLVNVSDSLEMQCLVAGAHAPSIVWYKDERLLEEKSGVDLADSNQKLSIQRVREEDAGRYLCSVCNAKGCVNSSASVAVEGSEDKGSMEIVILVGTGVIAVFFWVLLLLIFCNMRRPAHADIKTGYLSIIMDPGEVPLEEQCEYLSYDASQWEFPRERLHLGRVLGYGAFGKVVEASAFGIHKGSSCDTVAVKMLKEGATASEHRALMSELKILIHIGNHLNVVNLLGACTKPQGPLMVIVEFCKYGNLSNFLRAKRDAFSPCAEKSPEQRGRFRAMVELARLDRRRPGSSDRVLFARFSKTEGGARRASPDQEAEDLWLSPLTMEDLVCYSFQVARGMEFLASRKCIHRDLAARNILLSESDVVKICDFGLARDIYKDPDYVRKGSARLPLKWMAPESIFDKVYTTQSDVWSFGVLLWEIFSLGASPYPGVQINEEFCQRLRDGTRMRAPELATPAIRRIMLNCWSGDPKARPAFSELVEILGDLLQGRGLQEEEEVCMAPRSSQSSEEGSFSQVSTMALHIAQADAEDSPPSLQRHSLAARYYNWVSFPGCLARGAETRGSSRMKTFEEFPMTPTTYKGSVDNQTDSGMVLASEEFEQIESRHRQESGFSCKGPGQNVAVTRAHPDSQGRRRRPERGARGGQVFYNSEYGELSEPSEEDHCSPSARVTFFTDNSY
# Chain of Macrophage colony-stimulating factor 1 receptor (Homo sapiens) (P07333 whole entry): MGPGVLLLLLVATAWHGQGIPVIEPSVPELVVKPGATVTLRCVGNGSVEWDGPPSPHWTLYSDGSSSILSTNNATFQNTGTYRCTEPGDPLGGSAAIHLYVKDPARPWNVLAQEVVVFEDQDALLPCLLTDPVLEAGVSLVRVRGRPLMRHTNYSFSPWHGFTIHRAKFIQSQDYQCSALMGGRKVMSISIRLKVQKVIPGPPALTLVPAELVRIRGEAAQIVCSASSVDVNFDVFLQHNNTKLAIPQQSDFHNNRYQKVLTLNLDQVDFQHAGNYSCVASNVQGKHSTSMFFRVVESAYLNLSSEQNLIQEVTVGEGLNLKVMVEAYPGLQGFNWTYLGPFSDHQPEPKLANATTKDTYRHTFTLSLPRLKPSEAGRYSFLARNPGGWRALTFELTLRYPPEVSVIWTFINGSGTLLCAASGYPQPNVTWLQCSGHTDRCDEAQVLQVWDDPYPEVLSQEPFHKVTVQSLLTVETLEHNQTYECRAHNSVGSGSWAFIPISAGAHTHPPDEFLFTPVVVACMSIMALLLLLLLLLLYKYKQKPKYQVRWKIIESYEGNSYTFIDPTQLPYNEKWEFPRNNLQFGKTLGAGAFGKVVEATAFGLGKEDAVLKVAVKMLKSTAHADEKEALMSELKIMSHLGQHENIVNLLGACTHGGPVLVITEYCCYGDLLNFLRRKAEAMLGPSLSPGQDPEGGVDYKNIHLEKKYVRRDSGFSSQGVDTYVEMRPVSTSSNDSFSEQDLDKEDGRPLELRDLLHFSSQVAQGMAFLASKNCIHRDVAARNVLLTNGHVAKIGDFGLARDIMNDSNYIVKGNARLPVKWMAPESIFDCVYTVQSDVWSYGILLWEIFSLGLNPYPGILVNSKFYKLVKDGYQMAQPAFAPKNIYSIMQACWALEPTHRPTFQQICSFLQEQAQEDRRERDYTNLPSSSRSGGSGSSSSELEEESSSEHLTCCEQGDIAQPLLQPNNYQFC
# Chain of Glycogen synthase kinase-3 alpha (Homo sapiens) (P49840 2-483 limits assumed): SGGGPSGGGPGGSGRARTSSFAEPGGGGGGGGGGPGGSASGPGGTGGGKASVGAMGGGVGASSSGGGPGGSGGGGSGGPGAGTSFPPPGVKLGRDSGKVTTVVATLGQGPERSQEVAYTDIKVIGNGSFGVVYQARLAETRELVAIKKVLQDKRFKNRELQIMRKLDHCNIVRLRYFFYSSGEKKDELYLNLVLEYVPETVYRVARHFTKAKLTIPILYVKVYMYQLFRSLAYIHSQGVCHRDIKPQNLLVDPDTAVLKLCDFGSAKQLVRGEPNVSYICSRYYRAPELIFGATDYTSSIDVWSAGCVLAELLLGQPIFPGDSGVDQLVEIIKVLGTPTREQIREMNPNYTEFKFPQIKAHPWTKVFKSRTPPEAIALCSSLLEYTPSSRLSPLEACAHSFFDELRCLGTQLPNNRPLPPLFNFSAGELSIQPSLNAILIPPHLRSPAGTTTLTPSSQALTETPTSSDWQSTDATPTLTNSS
# Chain of Glycogen synthase kinase-3 beta (Homo sapiens) (P49841 whole entry, looked up): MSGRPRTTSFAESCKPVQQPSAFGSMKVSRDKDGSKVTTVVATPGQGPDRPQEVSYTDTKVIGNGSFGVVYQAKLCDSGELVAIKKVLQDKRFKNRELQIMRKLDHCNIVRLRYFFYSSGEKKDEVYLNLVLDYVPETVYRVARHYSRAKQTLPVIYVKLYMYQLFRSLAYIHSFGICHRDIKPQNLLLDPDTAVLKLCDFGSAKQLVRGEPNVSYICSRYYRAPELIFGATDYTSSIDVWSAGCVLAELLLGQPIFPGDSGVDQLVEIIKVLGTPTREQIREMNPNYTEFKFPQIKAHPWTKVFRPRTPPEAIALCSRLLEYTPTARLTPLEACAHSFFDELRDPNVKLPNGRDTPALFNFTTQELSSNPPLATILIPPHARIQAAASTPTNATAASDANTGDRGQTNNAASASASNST
# Chain of Tyrosine-protein kinase Fyn (Homo sapiens) (P06241 2-537 limits assumed): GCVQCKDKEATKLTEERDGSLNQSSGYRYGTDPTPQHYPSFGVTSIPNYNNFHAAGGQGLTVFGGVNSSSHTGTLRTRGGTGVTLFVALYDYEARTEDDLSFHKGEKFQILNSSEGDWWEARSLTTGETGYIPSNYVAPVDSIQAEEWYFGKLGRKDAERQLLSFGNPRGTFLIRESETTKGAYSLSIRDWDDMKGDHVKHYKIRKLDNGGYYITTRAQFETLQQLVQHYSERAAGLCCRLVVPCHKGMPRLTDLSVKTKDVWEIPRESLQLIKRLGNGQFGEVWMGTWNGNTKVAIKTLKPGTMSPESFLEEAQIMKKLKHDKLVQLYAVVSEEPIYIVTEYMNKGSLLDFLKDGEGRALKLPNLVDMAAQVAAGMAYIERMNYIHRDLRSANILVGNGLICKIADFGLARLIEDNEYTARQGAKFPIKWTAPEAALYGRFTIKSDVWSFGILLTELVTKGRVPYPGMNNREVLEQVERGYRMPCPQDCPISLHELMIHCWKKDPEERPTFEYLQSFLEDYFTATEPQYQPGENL
smiles,measurement,setting,value
COc1cc2ncnc(Nc3ccc(OCc4ccccc4)cc3)c2cc1OC,residual activity,[1],2%
same,residual activity,[2],20%
same,residual activity,[3],11%
same,residual activity,[4],79%
same,residual activity,[5],64%
same,residual activity,[6],101%
same,residual activity,[7],85%
same,residual activity,[8],101%
same,residual activity,[9],97%
same,residual activity,[10],98%
same,residual activity,[11],97%
same,residual activity,[12],105%
same,residual activity,[13],99%
same,residual activity,[14],100%
same,residual activity,[15],160%
same,residual activity,[16],104%
same,residual activity,[17],119%
same,residual activity,[18],102%
same,residual activity,[19],105%
same,residual activity,[20],104%
C[S+]([O-])c1ccc(-c2nc(-c3ccc(F)cc3)c(-c3ccncc3)[nH]2)cc1 (stereo unspecified),residual activity,[1],42%
same,residual activity,[2],109%
same,residual activity,[3],52%
same,residual activity,[4],76%
same,residual activity,[5],35%
same,residual activity,[6],104%
same,residual activity,[7],100%
same,residual activity,[8],109%
same,residual activity,[9],104%
same,residual activity,[10],107%
same,residual activity,[11],102%
same,residual activity,[12],109%
same,residual activity,[13],108%
same,residual activity,[14],86%
same,residual activity,[15],49%
same,residual activity,[17],34%
same,residual activity,[18],102%
same,residual activity,[19],97%
same,residual activity,[20],110%
CCc1nc(-c2ccc(OC)cc2)[nH]c1-c1ccncc1,residual activity,[1],77%
same,residual activity,[2],78%
same,residual activity,[3],71%
same,residual activity,[4],75%
same,residual activity,[5],72%
same,residual activity,[14],106%
same,residual activity,[16],114%
same,residual activity,[17],115%
Cn1c2ccccc2c2c3c(c4c5ccccc5n(CCC#N)c4c21)CNC3=O,residual activity,[8],69%
O=[N+]([O-])/C=C/c1ccc2c(c1)OCO2,residual activity,[1],95%
same,residual activity,[2],87%
same,residual activity,[3],100%
same,residual activity,[4],105%
same,residual activity,[5],92%
same,residual activity,[6],92%
same,residual activity,[7],86%
same,residual activity,[8],106%
same,residual activity,[9],91%
same,residual activity,[10],105%
same,residual activity,[11],89%
same,residual activity,[12],103%
same,residual activity,[13],86%
same,residual activity,[14],125%
same,residual activity,[15],113%
same,residual activity,[17],74%
same,residual activity,[18],96%
same,residual activity,[19],112%
same,residual activity,[20],93%
O=C1NC(=O)C(c2cn(CCCn3ccnc3)c3ccccc23)=C1Nc1ccccc1,residual activity,[8],78%
N/C(=N\[N+](=O)[O-])N/N=C\c1ccc(-c2cccc([N+](=O)[O-])c2)o1,residual activity,[1],42%
same,residual activity,[2],67%
same,residual activity,[3],65%
same,residual activity,[4],77%
same,residual activity,[5],83%
same,residual activity,[7],87%
same,residual activity,[10],97%
same,residual activity,[11],94%
same,residual activity,[12],100%
same,residual activity,[13],91%
same,residual activity,[14],99%
same,residual activity,[15],78%
same,residual activity,[17],97%
same,residual activity,[18],99%
same,residual activity,[19],100%
same,residual activity,[20],82%
COc1cc2ncnc(Nc3cccc(Cl)c3)c2cc1OC,residual activity,[8],108%
c1ccc(-c2n[nH]c3c2oc2ccccc23)cc1,residual activity,[8],91%
same,residual activity,[10],99%
CN[C@@H]1C[C@H]2O[C@@](C)([C@@H]1OC)n1c3ccccc3c3c4c(c5c6ccccc6n2c5c31)C(=O)NC4,residual activity,[7],0%
same,residual activity,[18],87%
CC(C)n1cnc2c(NCc3ccccc3)nc(NCCCO)nc21,residual activity,[8],101%
same,residual activity,[10],96%
